Source: PubChem BioAssay (NCATS)
Inconclusive results are not listed. Activity calls are given as the source filed them. The call rests on the fitted dose curve; in most records, active means well fitted curve in the direction sought with a large enough effect; inconclusive means small, poorly fitted or top-dose-only effect, or another doubt; inactive means no such curve, though single readings can be large; an effect the other way counts as inactive or inconclusive.

Legend:
[1] = target: Glutathione peroxidase 1 (Homo sapiens) (UniProt P07203); assay: Primary qHTS Assay for Inhibitors of Recombinant Selenoprotein Glutathione Peroxidase 1 (GPX1) (AID 1845191); further: nearly all actives have a fitted effect of over 65% in size; on activity, negative = inhibition: on the % scale 0 is the no-effect control and ±100 the full control effect
How it was run: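 GPX1 10 nM, GR 100 nM, GSH 1 mM, NADPH 0.5 mM, CHP 0.5 mM (final). 30-min cpd preincubation, RT. Ex340/Em450 read t=0, t=15 min.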

[2] = target: Phospholipid hydroperoxide glutathione peroxidase GPX4 (Homo sapiens) (UniProt P36969); assay: Primary qHTS Assay for Inhibitors of Recombinant Selenoprotein Glutathione Peroxidase 4 (GPX4) (AID 1845192); further: nearly all actives have a fitted effect of over 65% in size; on activity change, negative = inhibition: series mostly up to about 50 µM; on the % scale 0 is the no-effect control and ±100 the full control effect
How it was run: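 qHTS, GR-coupled: GPX4 200 nM + cpd 30 min RT → GSH 1 mM, NADPH 0.5 mM, GR 100 nM → CHP 0.5 mM start; fluor 340/450 at t0 and t15 min; no-enzyme wells as control.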

[3] = target: Luciferin 4-monooxygenase (Photinus pyralis) (UniProt P08659); assay: Primary firefly luciferase (FLuc) qHTS assay for identification of artifact compounds. (AID 1845220); further: nearly all actives have a fitted effect of over 60% in size; further: potency means the concentration at half of the fitted maximal effect;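 on activity change, negative = inhibition: series mostly up to about 54 µM; plate controls were DMSO vehicle for no effect and no enzyme for full effect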
How it was run: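 In this counter-screen for luciferase artifacts, test compounds met substrate (10 uM each luciferin and ATP) before 10 nM enzyme started the reaction. Light output was measured 5 min later.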

[4] = test system: Nanoluciferase (engineered Oplophorus gracilirostris luciferase); assay: Primary Nanoluciferase (NLuc) qHTS assay for identification of artifact compounds. (AID 1845222); further: potency means the concentration at half of the fitted maximal effect;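 on activity, negative = inhibition: NLuc secreted into diluted conditioned medium of S16 cells; series mostly up to about 54 µM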
How it was run: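 Using secreted nanoluciferase in S16 culture medium (0.22 um filtered, 1:55 dilution), compounds were preincubated 15 min at RT. Signal was generated with Nano-Glo reagent (1:100) over 5 min.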

[5] = Primary redox qHTS assay for identification of artifact compounds. (AID 1845223);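 further: 0% = DMSO and 100% = reference compound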
How it was run: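 Redox-cycling detection via DTT (250 uM final) oxidation coupled to Amplex Red (25 uM)/HRP (250 mU/mL) in HBSS. 15 min preincubation plus 30 min after DTT, room temperature. Ex/Em 525/598 nm; 4-parameter Hill fit against DMSO and 10 uM DA3003.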

[6] = Primary fluorescence-based thiol-reactive (MSTI) qHTS assay for identification of artifact compounds. (AID 1845221); further: nearly all actives have a fitted effect of over 65% in size; further: potency means the concentration at half of the fitted maximal effect;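 on activity change, negative = thiol reactive: series mostly up to about 54 µM; thiol-reactive compounds lower the probe fluorescence signal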
How it was run: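 A multi-concentration qHTS design tested compounds against 4 uM MSTI, pH 7.4 phosphate-buffered saline. Plates were protected from light for 1 h at room temperature before imaging fluorescence.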

Glutathione peroxidase 1 (Homo sapiens), sequence (P07203 whole entry, looked up): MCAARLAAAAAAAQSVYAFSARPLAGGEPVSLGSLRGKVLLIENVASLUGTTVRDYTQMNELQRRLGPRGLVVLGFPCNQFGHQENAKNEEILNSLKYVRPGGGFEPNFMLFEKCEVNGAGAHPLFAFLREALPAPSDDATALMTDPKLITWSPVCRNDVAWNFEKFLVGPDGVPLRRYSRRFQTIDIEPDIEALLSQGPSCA
Phospholipid hydroperoxide glutathione peroxidase GPX4 (Homo sapiens), sequence (P36969 whole entry, looked up): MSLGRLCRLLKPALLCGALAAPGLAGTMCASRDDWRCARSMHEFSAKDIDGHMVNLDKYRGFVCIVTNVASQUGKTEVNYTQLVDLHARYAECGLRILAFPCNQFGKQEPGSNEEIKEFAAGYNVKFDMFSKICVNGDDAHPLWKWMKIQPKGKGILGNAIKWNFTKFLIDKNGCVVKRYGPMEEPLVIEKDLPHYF

C[C@@H]1C(=O)O[C@H]2[C@H]1CC[C@@]1(C)C(=O)C=C[C@@](C)(O)[C@H]21
inactive: Potency [1] | Potency [2] | Potency [3] | Potency [4] | Potency [5]

COc1c2ccoc2nc2c(OC)c(O[C@@H]3O[C@@H](C)[C@H](O)[C@@H](O[C@@H]4O[C@H](CO)[C@@H](O)[C@H](O)[C@H]4O)[C@H]3OC(C)=O)ccc12
inactive: Potency [1] | Potency [3] | Potency [6] | Potency [4]

CC1OC(OC2C(OC(=O)[C@]34CCC(C)(C)C[C@H]3C3=CCC5[C@@]6(C)CC[C@H](OC7OC(C(=O)O)C(O)C(O)C7O)C(C)(C)C6CC[C@@]5(C)[C@]3(C)CC4O)OC(CO)C2O)C(O)C(O)C1OC1OCC(O)C(O)C1O (some centres undefined)
inactive: Potency [1] | Potency [2] | activity change, negative = thiol reactive [6] 111% [at 11.5 µM] | activity, negative = inhibition [4] 0% [at 11.6 µM]

COc1ccc(-c2ccn(CC[C@](C)(C(=O)NO)S(C)(=O)=O)c(=O)c2)c(F)c1
inactive: Potency [1] | Potency [2] | Potency [4] | Potency [5]

N#Cc1cccc(-c2nc(-c3cccnc3)no2)c1
inactive: Potency [1] | Potency [2] | Potency [6] | Potency [4] | Potency [5]

COc1c(O)cc2c(c1O)C(=O)O[C@H](C)[C@H]2O
inactive: Potency [1] | Potency [2] | Potency [3] | Potency [4] | Potency [5]

CC1=CC(=O)CC(C)(C)C1/C=C/C(C)OC1OC(COC2OCC(O)C(O)C2O)C(O)C(O)C1O (centres undefined)
inactive: Potency [1] | Potency [2] | Potency [3] | Potency [4] | Potency [5]

CC(C)c1cc2c(c(O)c1O)[C@@]13CCCC(C)(C)C1[C@@H](O)[C@@H]2OC3=O (some centres undefined)
active: Potency [6] 0.927 µM
inactive: Potency [1] | Potency [2]

OCC1=C[C@@H](O)[C@@H]2C=CO[C@@H](O[C@@H]3O[C@H](CO)[C@@H](O)[C@H](O)[C@H]3O)[C@H]12
inactive: Potency [1] | Potency [2] | Potency [3] | Potency [4] | Potency [5]

COC(=O)C1=CO[C@@H](O[C@@H]2O[C@H](CO)[C@@H](O)[C@H](O)[C@H]2O)C2C1CC(O)C2C (some centres undefined)
inactive: Potency [2] | Potency [3] | Potency [6] | Potency [4] | Potency [5]

C=Cc1cc2oc(-c3ccc(O)c(F)c3)nc2cc1O
inactive: Potency [4] | Potency [5]

CCOC(=O)C(CCc1ccccc1)NC(C)C(=O)N1Cc2ccccc2CC1C(=O)O (centres undefined)
inactive: Potency [2] | Potency [3] | Potency [6] | Potency [4]

COC(O)(CC(C)C)C1Oc2cc(C)[nH]c(=O)c2O1 (centres undefined)
inactive: Potency [2] | Potency [3] | Potency [6] | Potency [4] | Potency [5]

COc1cc(C)c(C(=O)OC2C(C)OC(OC3CCC(C)C4C3C=C(C)C3/C(C)=C\CC/C(C)=C/C5(C)C=C(C(=O)O)C(C)CC56OC(=O)/C(=C(\O)C34C)C6=O)C(O)C2O)c(OC)c1 (centres undefined)
inactive: Potency [2] | activity change, negative = inhibition [3] 1.3% [at 11.6 µM] | activity change, negative = thiol reactive [6] 142% [at 11.5 µM] | activity, negative = inhibition [4] 4.78% [at 11.6 µM]

CC1(C)C2CC[C@]3(C)C(C(=O)C=C4[C@H]5C[C@@](C)(C(=O)O)CC[C@]5(C)CC[C@]43C)[C@@]2(C)CC[C@@H]1O (some centres undefined)
inactive: Potency [2] | Potency [3] | Potency [4] | Potency [5]

CCOC(=O)C(CCc1ccccc1)NC1CCCN2CCCC(C(=O)O)N2C1=O (centres undefined)
inactive: Potency [2] | Potency [3] | Potency [6] | Potency [4]

Cc1ccccc1N1CCN(S(=O)(=O)C[C@]23CC[C@H](C[C@@H]2NC(=O)[C@@H](N)CCS(C)(=O)=O)C3(C)C)CC1
inactive: Potency [2] | Potency [3] | Potency [6] | Potency [4] | Potency [5]

C[C@@H]1O[C@@H](OC2C(O[C@H]3[C@H](O[C@H]4CC[C@@]5(C)C(CC[C@]6(C)C5CC=C5C7CC(C)(C)CC(O)[C@]7(C)CC[C@]56C)C4(C)C)O[C@H](C(=O)O)[C@@H](O)[C@@H]3O)OC(CO)C(O)C2O)[C@H](O)[C@H](O)[C@H]1O (some centres undefined)
inactive: Potency [2] | activity change, negative = inhibition [3] 2.46% [at 11.6 µM] | activity change, negative = thiol reactive [6] 22.1% [at 11.5 µM] | activity, negative = inhibition [4] 0% [at 11.6 µM] | redox activity (% of DA3003) [5] 6.57% [at 11.5 µM]

CCc1cccc2c3c([nH]c12)[C@@](CC)(CC(=O)O)OCC3
inactive: Potency [2] | Potency [3] | Potency [4] | Potency [5]

O=C(O)c1ccnc2cc(-c3nc4ccccc4n3CCN3CCCCC3)sc12
inactive: Potency [3] | Potency [6] | Potency [4] | Potency [5]

CC(C)C[C@H](NC(=O)[C@@H]1O[C@H]1C(=O)O)C(=O)NCCCCN=C(N)N
inactive: Potency [2] | Potency [3] | Potency [6] | Potency [4] | Potency [5]

CC1(C)CC=C(c2cnc3ccccc3c2)c2cc(C(=O)Nc3ccc(C(=O)O)cc3)ccc21
inactive: Potency [2] | Potency [3] | Potency [6] | Potency [4] | Potency [5]

CCC(C)/C=C(C)/C=C/C1=CC2=C(Cl)C(=O)C(C)(OC(C)=O)C(=O)C2=CN1CCCCC(N)C(=O)O (centres undefined)
inactive: Potency [1] | Potency [3] | Potency [4]

COc1cc(/C=C/c2ccccc2)c(C(=O)O)c(O)c1CC=C(C)C
inactive: Potency [2] | Potency [3] | Potency [5]
active: Potency [4] 13.2 µM

C=CC(C)(O)CCC1C(C)(O)CCC2C(C)(C)CCCC21C (centres undefined)
inactive: Potency [2] | Potency [3] | Potency [6] | Potency [4] | Potency [5]

CC(C)(Oc1ccc(-c2nc3cc(Cl)ccc3s2)cc1)C(=O)O
inactive: Potency [1] | Potency [6] | Potency [5]
active: Potency [3] 2.39 µM

CCc1nnc(NS(=O)(=O)c2ccc(NC(=S)NC(=O)/C=C/c3ccc(F)cc3)cc2)s1
inactive: Potency [2] | Potency [3] | Potency [6] | Potency [4]

Cc1sc(C)c(C(=O)NC2(c3ccc(C(=O)O)cc3)CC2)c1Cc1ccc(C(F)(F)F)cc1
active: Potency [4] 4.78 µM
inactive: Potency [2] | Potency [3] | Potency [6] | Potency [5]

CC(=O)Nc1cccc2c1c(Sc1ccc(Cl)cc1)c(C)n2CC(=O)O
active: Potency [4] 10.7 µM
inactive: Potency [2] | Potency [3] | Potency [5]

CN1CCCC1Cc1c[nH]c2ccc(CCS(=O)(=O)c3ccccc3)cc12 (centres undefined)
inactive: Potency [2] | Potency [3] | Potency [6] | Potency [4] | Potency [5]

CC(C)C1CCC(C(=O)N[C@@H](Cc2ccccc2)C(=O)O)CC1 (some centres undefined)
inactive: Potency [2] | Potency [3] | Potency [6] | Potency [4] | Potency [5]

CCC(C)/C=C(C)/C=C/C1=CC2=CC(=O)C(C)(O)C(OC(C)=O)C2CO1 (centres undefined)
inactive: Potency [1] | Potency [3] | Potency [4]

NC1=NC2(c3cc(NC(=O)c4ccc(F)cn4)ccc3F)COCC2CS1 (centres undefined)
inactive: Potency [2] | Potency [3] | Potency [6] | Potency [4] | Potency [5]

COC(=O)C1C(O)CCC2CN3CCc4c([nH]c5ccccc45)C3CC21 (centres undefined)
inactive: Potency [2] | Potency [3] | Potency [4]

O=C(O)c1cccc(CN2C(=O)/C(=C(\c3ccccc3)c3ccc(Cl)cc3)c3ccccc32)c1
inactive: Potency [3] | Potency [4]

Cc1cc(C)c2nc(-c3ccccn3)cc(C(=O)Nc3ccc(S(=O)(=O)Nc4onc(C)c4C)cc3)c2c1
inactive: Potency [1] | Potency [4] | Potency [5]

O=C(NC1Cc2ccccc2N(C[C@@H](O)CO)C1=O)c1cc2cc(Cl)sc2[nH]1 (some centres undefined)
inactive: Potency [2] | Potency [3] | Potency [6] | Potency [4] | Potency [5]

CC1(C)[C@H]2C[C@H](C/C=C\CCCC(=O)O)[C@@H](NC(=O)c3csc4ccc(O)cc34)[C@@H]1C2
inactive: Potency [2] | Potency [3] | Potency [6] | Potency [4] | Potency [5]

CCCSc1nc(NC2CC2c2ccc(F)c(F)c2)c2nnn(C3CC(OCCO)C(O)C3O)c2n1 (centres undefined)
inactive: Potency [2] | Potency [3] | Potency [6] | Potency [4] | Potency [5]

CC(C)=CCC[C@](C)(O[C@@H]1O[C@H](CO[C@@H]2OC[C@H](O)[C@H](O)[C@H]2O)[C@@H](O)[C@H](O)[C@H]1O)[C@H]1CC[C@]2(C)[C@@H]1[C@H](O)C[C@@H]1[C@@]3(C)CC[C@H](O[C@@H]4O[C@H](CO)[C@@H](O)[C@H](O)[C@H]4O[C@@H]4O[C@H](CO)[C@@H](O)[C@H](O)[C@H]4O)C(C)(C)[C@@H]3CC[C@]12C
inactive: Potency [2] | Potency [3] | Potency [6] | Potency [4] | Potency [5]

COc1ccnc2[nH]cc(C(=O)C(=O)N3CCN(C(=O)c4ccccc4)CC3C)c12 (centres undefined)
inactive: Potency [2] | Potency [3] | Potency [6] | Potency [4] | Potency [5]

CCCCCOC(=O)Nc1nc(=O)n(C2O[C@H](C)[C@@H](O)[C@H]2O)cc1F (some centres undefined)
inactive: Potency [2] | Potency [3] | Potency [6] | Potency [4] | Potency [5]

Cc1ccc2[nH]c(=O)c(C3=NN(C(=O)CCC(=O)O)C(c4ccc(Br)cc4)C3)c(-c3ccccc3)c2c1 (centres undefined)
inactive: Potency [2] | Potency [3] | Potency [6] | Potency [4] | Potency [5]

CC1(C)CC[C@]2(C(=O)O)CC[C@]3(C)C(=CCC4[C@@]5(C)CC[C@H](O)C(C)(C)C5CC[C@]43C)C2C1 (some centres undefined)
inactive: Potency [2] | Potency [3] | Potency [6] | Potency [4] | Potency [5]

C[C@@H]1CC[C@]2(C(=O)O[C@@H]3O[C@H](CO[C@@H]4O[C@H](CO)[C@@H](O[C@@H]5O[C@@H](C)[C@H](O)[C@@H](O)[C@H]5O)[C@H](O)[C@H]4O)[C@@H](O)[C@H](O)[C@H]3O)CC[C@]3(C)C(=CCC4[C@@]5(C)C[C@@H](O)[C@H](O)[C@@](C)(CO)C5CC[C@]43C)C2[C@H]1C (some centres undefined)
inactive: Potency [2] | activity change, negative = inhibition [3] 3.24% [at 11.6 µM] | activity change, negative = thiol reactive [6] 329% [at 11.5 µM] | activity, negative = inhibition [4] 0% [at 11.6 µM] | redox activity (% of DA3003) [5] 3.39% [at 11.5 µM]

CN(C)CCC[C@]1(c2ccc(F)cc2)OCc2cc(C#N)ccc21
inactive: Potency [2] | Potency [3] | Potency [6] | Potency [4] | Potency [5]

CCCCS(=O)(=O)NC(Cc1ccc(OCCCCC2CCNCC2)cc1)C(=O)O (centres undefined)
inactive: Potency [2] | Potency [3] | Potency [6] | Potency [4] | Potency [5]

COc1cc(Nc2ccc([N+](=O)[O-])cc2C(=O)O)cc2ccccc12
inactive: Potency [2] | Potency [3]
active: Potency [6] 0.67 µM
